# Results taken from PubChem BioAssay AID1159580 (chemical genetic matrix, 2015).
# Out of some 5,500 compounds screened, about 2,000 (36%) were called active. Another 18% or so got no clear call; they are omitted. The list shows a part of the results. Unmarked numbers belong to inactive results. Rule as the data show it: active = normalized growth mostly below about 0.91 (no sharp cut-off); inconclusive = no clear call, values can overlap the other calls; inactive = mostly above about 0.92.
# Experiment: chemical genetic growth profiling, strain panel (AID 1159580);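 also: tested at 20 µM; growth read once vehicle control cultures reached saturation at 30 °C; 1 = growth at the plate median or of vehicle wells; lower values mean less growth of the strain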
# Conditions: S. cerevisiae deletion strains, growth OD
# [1] = locus YAR019C, strain CDC15, active compounds read low
# [2] = locus YBL105C, strain PKC1, active compounds read low
# [3] = locus YBR135W, strain CKS1, active compounds read low
# [4] = locus YBR136W, strain MEC1, active compounds read low
# [5] = locus YBR160W, strain CDC28, active compounds read low
# [6] = locus YDL017W, strain CDC7, active compounds read low
# [7] = locus YDL028C, strain MPS1, active compounds read low
# [8] = locus YDL101C, strain DUN1, active compounds read low
# [9] = locus YDL108W, strain KIN28, active compounds read low
# [10] = locus YDL132W, strain cdc53, active compounds read low
# [11] = locus YDL214C, strain PRR2, active compounds read low
# [12] = locus YDR052C, strain DBF4, active compounds read low
# [13] = locus YDR054C, strain cdc34, active compounds read low
# [14] = locus YDR226W, strain ADK1, active compounds read low
# [15] = locus YDR477W, strain SNF1, active compounds read low
# [16] = locus YER123W, strain YCK3, active compounds read low
# [17] = locus YER133W, strain GLC7, active compounds read low
# [18] = locus YFL009W, strain cdc4, active compounds read low
# [19] = locus YFL029C, strain CAK1, active compounds read low
# [20] = locus YFR003C, strain YPI1, active compounds read low
# [21] = locus YFR019W, strain FAB1, active compounds read low
# [22] = locus YFR028C, strain CDC14, active compounds read low
# [23] = locus YGR040W, strain KSS1, active compounds read low
# [24] = locus YGR052W, strain FMP48, active compounds read low
# [25] = locus YGR092W, strain DBF2, active compounds read low
# [26] = locus YHR030C, strain SLT2, active compounds read low
# [27] = locus YHR079C, strain IRE1, active compounds read low
# [28] = locus YHR082C, strain KSP1, active compounds read low
# [29] = locus YHR205W, strain SCH9, active compounds read low
# [30] = locus YIL147C, strain SLN1, active compounds read low
# [31] = locus YJL095W, strain BCK1, active compounds read low
# [32] = locus YJL157C, strain FAR1, active compounds read low
# [33] = locus YJR016C, strain ILV3, active compounds read low
# [34] = locus YJR066W, strain TOR1 (second series), active compounds read low
# [35] = locus YJR066W, strain TOR1, active compounds read low
# [36] = locus YKL048C, strain ELM1, active compounds read low
# [37] = locus YKL067W, strain YNK1, active compounds read low
# [38] = locus YKL101W, strain HSL1, active compounds read low
# [39] = locus YKL193C, strain SDS22, active compounds read low
# [40] = locus YKL203C, strain TOR2, active compounds read low
# [41] = locus YLR113W, strain HOG1, active compounds read low
# [42] = locus YLR403W, strain SFP1, active compounds read low
# [43] = locus YML070W, strain DAK1, active compounds read low
# [44] = locus YMR001C, strain CDC5, active compounds read low
# [45] = locus YMR205C, strain PFK2 (second series), active compounds read low
# [46] = locus YMR277W, strain FCP1, active compounds read low
# [47] = locus YNL006W, strain LST8, active compounds read low
# [48] = locus YNL020C, strain ARK1, active compounds read low
# [49] = locus YNL161W, strain CBK1, active compounds read low
# [50] = locus YNL183C, strain NPR1, active compounds read low
# [51] = locus YNL207W, strain RIO2, active compounds read low
# [52] = locus YNL222W, strain SSU72, active compounds read low
# [53] = locus YOL078W, strain AVO1, active compounds read low
# [54] = locus YOL136C, strain PFK27, active compounds read low
# [55] = locus YOR061W, strain CKA2, active compounds read low
# [56] = locus YOR119C, strain RIO1, active compounds read low
# [57] = locus YOR231W, strain MKK1, active compounds read low
# [58] = locus YOR329C, strain SCD5, active compounds read low
# [59] = locus YPL031C, strain PHO85, active compounds read low
# [60] = locus YPL153C, strain RAD53, active compounds read low
# [61] = locus YPL204W, strain HRR25, active compounds read low
# [62] = locus YPL209C, strain IPL1, active compounds read low
# [63] = locus YPL256C, strain CLN2, active compounds read low
# [64] = locus YPR025C, strain CCL1, active compounds read low
# [65] = locus YPR106W, strain ISR1, active compounds read low
# [66] = locus YPR111W, strain DBF20, active compounds read low
# [67] = strain NNK1, active compounds read low
# [68] = strain TSCII, active compounds read low
smiles,measurement,setting,value
O=[N+]([O-])c1ccc(Sc2ssc(=S)c2-c2ccccc2)nc1,normalized growth,[1],0.922
same,normalized growth,[2],0.946
same,normalized growth,[3],0.943
same,normalized growth,[4],0.952
same,normalized growth,[5],0.947
same,normalized growth,[6],0.954
same,normalized growth,[7],0.953
same,normalized growth,[8],0.961
same,normalized growth,[9],0.953
same,normalized growth,[10],0.956
same,normalized growth,[11],0.521 (active)
same,normalized growth,[12],0.968
same,normalized growth,[13],0.918
same,normalized growth,[14],1.01
same,normalized growth,[15],0.651 (active)
same,normalized growth,[16],0.338 (active)
same,normalized growth,[17],0.512 (active)
same,normalized growth,[18],0.948
same,normalized growth,[19],0.922
same,normalized growth,[20],0.958
same,normalized growth,[21],0.546 (active)
same,normalized growth,[22],0.97
same,normalized growth,[23],0.673 (active)
same,normalized growth,[24],0.449 (active)
same,normalized growth,[25],0.617
same,normalized growth,[26],0.159 (active)
same,normalized growth,[27],0.247 (active)
same,normalized growth,[28],0.471 (active)
same,normalized growth,[29],0.782
same,normalized growth,[30],0.956
same,normalized growth,[31],0.175 (active)
same,normalized growth,"locus YJL128C, strain PBS2, active compounds read low",1.05
same,normalized growth,[32],0.485 (active)
same,normalized growth,[33],0.951
same,normalized growth,[34],0.312 (active)
same,normalized growth,[35],0.327 (active)
same,normalized growth,[36],0.843
same,normalized growth,[37],0.61 (active)
same,normalized growth,[38],0.791
same,normalized growth,[39],0.933
same,normalized growth,[40],0.674 (active)
same,normalized growth,[41],0.362 (active)
same,normalized growth,"locus YLR133W, strain CKI1, active compounds read low",0.626 (active)
same,normalized growth,[42],0.703
same,normalized growth,[43],0.371 (active)
same,normalized growth,[44],0.932
same,normalized growth,[45],0.722 (active)
same,normalized growth,[46],0.961
same,normalized growth,[47],0.942
same,normalized growth,[48],0.624 (active)
same,normalized growth,[49],0.929
same,normalized growth,[50],0.256 (active)
same,normalized growth,[51],0.944
same,normalized growth,[52],0.934
same,normalized growth,"locus YNL307C, strain MCK1 (second series), active compounds read low",0.633 (active)
same,normalized growth,[53],0.928
same,normalized growth,[54],0.376 (active)
same,normalized growth,[55],0.664 (active)
same,normalized growth,[56],0.728
same,normalized growth,[57],0.229 (active)
same,normalized growth,[58],0.945
same,normalized growth,[59],0.57 (active)
same,normalized growth,[60],0.537 (active)
same,normalized growth,[61],0.422 (active)
same,normalized growth,[62],0.945
same,normalized growth,[63],0.3 (active)
same,normalized growth,[64],0.944
same,normalized growth,[65],0.999
same,normalized growth,[66],0.994
same,normalized growth,[67],0.956
same,normalized growth,[68],0.917
O=C(NNc1ccc(I)cc1)c1cc(Cl)cc(Cl)c1,normalized growth,[1],0.949
same,normalized growth,[2],0.965
same,normalized growth,[3],0.953
same,normalized growth,[4],0.953
same,normalized growth,[5],0.948
same,normalized growth,[6],0.961
same,normalized growth,[7],0.94
same,normalized growth,[8],0.987
same,normalized growth,[9],0.943
same,normalized growth,[10],0.95
same,normalized growth,[11],0.88
same,normalized growth,[12],0.952
same,normalized growth,[13],0.955
same,normalized growth,[14],0.929
same,normalized growth,[15],0.731
same,normalized growth,[16],0.651
same,normalized growth,[17],0.909
same,normalized growth,[18],0.938
same,normalized growth,[19],0.956
same,normalized growth,[20],0.967
same,normalized growth,[21],0.767 (active)
same,normalized growth,[22],0.931
same,normalized growth,[23],0.809
same,normalized growth,[24],0.832
same,normalized growth,[25],0.78
same,normalized growth,[26],0.536 (active)
same,normalized growth,[27],0.918
same,normalized growth,[28],0.848
same,normalized growth,[29],0.746
same,normalized growth,[30],0.955
same,normalized growth,[31],0.695
same,normalized growth,[32],0.94
same,normalized growth,[33],0.971
same,normalized growth,[34],0.865
same,normalized growth,[35],0.771
same,normalized growth,[36],0.889
same,normalized growth,[37],0.906
same,normalized growth,[38],0.842
same,normalized growth,[39],0.96
same,normalized growth,[40],0.926
same,normalized growth,[41],0.498 (active)
same,normalized growth,[42],0.842
same,normalized growth,[43],0.849
same,normalized growth,[44],0.953
same,normalized growth,[45],0.904
same,normalized growth,[46],0.931
same,normalized growth,[47],0.972
same,normalized growth,[48],0.901
same,normalized growth,[49],0.97
same,normalized growth,[50],0.889
same,normalized growth,[51],0.963
same,normalized growth,[52],0.946
same,normalized growth,[53],0.955
same,normalized growth,[54],0.864
same,normalized growth,[55],0.715
same,normalized growth,[56],0.79
same,normalized growth,[57],0.884
same,normalized growth,[58],0.976
same,normalized growth,[59],0.81
same,normalized growth,[60],0.84
same,normalized growth,[61],0.832
same,normalized growth,[62],0.956
same,normalized growth,[63],0.749 (active)
same,normalized growth,[64],0.959
same,normalized growth,[65],0.957
same,normalized growth,[66],0.929
same,normalized growth,[67],0.97
same,normalized growth,[68],0.946
